Source: PubChem BioAssay (Tox21)
Several values for one entry are separate records, joined by “and”; a condition that tells them apart may be missing. Equal values may be shown once. Results filed as inconclusive are left out. Some compounds were tested as several samples or in several runs, with calls that do not always agree. Activity calls are given as the source filed them. Unless noted, the call rests on the fitted dose curve; in most records, active means well fitted curve in the direction sought with a large enough effect in the repeat runs; inconclusive means weak or mixed curves; inactive means no such curve, though single readings can be large; an effect the other way counts as inactive or inconclusive.

Assays:
[1] = qHTS RealTime-Glo MT Cell Viability Assay in HepG2 cells - 16 hour (AID 1224885); further: nearly all actives have a fitted effect of over 50% in size
Method in brief: (§1)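 Real-time, nonlytic viability: 600 HepG2 cells/well mixed with NanoLuc enzyme plus prosubstrate; 5 h settle, compound (DMSO) added by pintool; luminescence monitored over 40 h at 37 C.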

[2] = qHTS RealTime-Glo MT Cell Viability Assay in HEK293 cells - 24 hour (AID 1224886); further: top concentration of the series differs between compounds; nearly all actives have a fitted effect of over 50% in size
Method in brief: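 Cells + reagent dispensed (600 cells/well, HEK293) → 5 h at 37 C/5% CO2 → 23 nL compound in DMSO pinned → 40 h at 37 C → luminescence read at 0, 8, 16, 24, 32, 40 h.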

[3] = qHTS RealTime-Glo MT Cell Viability Assay in HEK293 cells - 8 hour (AID 1224887); further: top concentration of the series differs between compounds; nearly all actives have a fitted effect of over 50% in size
Method in brief: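 Luminescence, which tracks viable cell number through reduction of the prosubstrate to a NanoLuc substrate, was read over continuous 37 C culture. Cells (600/well) were premixed with reagent and rested 5 h before 23 nL of compound in DMSO was pinned.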

[4] = A CellTox Green Cytotoxicity Assay to monitor cytotoxicity in HEK293 cells - 16 hour (AID 1224888); further: nearly all actives have a fitted effect of over 35% in size
Method in brief: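 Fluorescence from a DNA-binding dye excluded by viable cells was measured repeatedly in the same HEK293 wells (600 cells/well) during continuous compound exposure at 37 C. Each assay gives one read point: 0, 8, 16, 24, 32 or 40 h.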

[5] = qHTS RealTime-Glo MT Cell Viability Assay in HepG2 cells - 0 hour (AID 1224889); further: nearly all actives have a fitted effect of over 50% in size
Method in brief: as §1

[6] = A CellTox Green Cytotoxicity Assay to monitor cytotoxicity in HepG2 cells - 8 hour (AID 1224890); further: nearly all actives have a fitted effect of over 45% in size; further: potency means the concentration at half of the fitted maximal effect
Method in brief: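 Real-time cytotoxicity: fluorescence of a cell-impermeant cyanine dye binding DNA of dead HepG2 cells, measured repeatedly (0–40 h) during compound exposure at 37 C. Cells seeded 600/well with reagent, dosed after 5 h.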

[7] = qHTS assay to identify small molecule antagonists of the estrogen receptor alpha (ER-alpha) signaling pathway using the BG1 cell line in the presence of 0.1 nM 17-beta-estradiol - cell viability counter screen (AID 1259241); further: nearly all actives have a fitted effect of over 40% in size
Method in brief: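 VM7Luc4E2 cells (endogenous ER-alpha, 4×ERE-luciferase), hormone-starved 5 days in charcoal-stripped FBS, were treated with compounds plus 0.1 nM 17beta-estradiol for 22 hr at 37C; viability read in same wells as CellTiter-Fluor live-cell protease fluorescence.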

[8] = qHTS assay to identify small molecule antagonists of the androgen receptor (AR) signaling pathway using the MDA cell line in the presence of 0.5 nM R1881 - cell viability counter screen (AID 1259242); further: nearly all actives have a fitted effect of over 45% in size
Method in brief: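 Live-cell protease activity was measured by CellTiter-Fluor fluorescence after 30 min. Before that, MDA-kb2 MMTV-luciferase cells had 16 hr at 37C without CO2, exposed to test compounds and 0.5 nM R1881 final.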

[9] = target: Estrogen receptor (Homo sapiens) (UniProt P03372); assay: qHTS assay to identify small molecule antagonists of the estrogen receptor alpha (ER-alpha) signaling pathway using the BG1 cell line in the presence of 0.1 nM 17-beta-estradiol (AID 1259244); further: nearly all actives have a fitted effect of over 50% in size
Method in brief: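 Luciferase luminescence (ONE-Glo, 30 min at room temperature) was read after 22 hr at 37C exposure to compounds plus 17beta-estradiol at 0.1 nM final. Cells were VM7Luc4E2 with endogenous ER-alpha and an ERE-driven luciferase, pre-cultured 5 days in hormone-depleted medium.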

[10] = qHTS assay to identify small molecule HDAC inhibitors (AID 1259364); further: nearly all actives have a fitted effect of over 45% in size; further: potency means the concentration at half of the fitted maximal effect
Method in brief: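 Luminescence read after 30 min room-temperature HDAC-Glo incubation measures cellular class I/II HDAC activity. Compounds were applied for 2 hr at 37 C to HCT-116 wild-type cells seeded the day before.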

[11] = qHTS assay to identify small molecule HDAC inhibitors - cell viability counter screen (AID 1259365)
Method in brief: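 Wild-type HCT-116 cells were seeded at 1,500 per well, incubated overnight at 37 C, then exposed to compounds in DMSO for 2hr. Viability was read by CellTiter-Glo luminescence after 30min at room temperature.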

[12] = qHTS assay to identify small molecule agonists of the sonic hedgehog signaling (Shh) pathway - cell viability counter screen (AID 1259366); further: nearly all actives have a fitted effect of over 50% in size
Method in brief: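 NIH/3T3-derived 3T3 Gli1-Luc cells (stable Gli1-responsive firefly luciferase reporter) were seeded, rested 4 hr at 37 C/5% CO2, then exposed to compounds in DMSO for 24 hr; viability was read by CellTiter-Fluor fluorescence in the same wells.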

[13] = qHTS assay to identify small molecule antagonists of the sonic hedgehog signaling (Shh) pathway - cell viability counter screen (AID 1259367); further: nearly all actives have a fitted effect of over 55% in size; further: potency means the concentration at half of the fitted maximal effect
Method in brief: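 Tox21 library chemicals were tested on a Gli1-Luc NIH/3T3 clone (2,000 cells/well) stimulated by conditioned medium; viability was quantified as fluorescence from CellTiter-Fluor reagent added at 23 hr.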

[14] = qHTS assay to identify small molecule agonists of the sonic hedgehog signaling (Shh) pathway (AID 1259368; calls by dose curve; further: series mostly up to about 92 µM; nearly all actives have a fitted effect of over 15% in size)
Method in brief: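 Luminescence was read after 30 min at room temperature with luciferase reagent. Before that, 3T3Gli1-Luc cells (NIH/3T3 clone, stable Gli1-Luc reporter; 2,000/well) were exposed to compounds for 24 hr at 37C, 5% CO2, compounds being added 4 hr post-plating.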

[15] = qHTS assay to identify small molecule antagonists of the sonic hedgehog signaling (Shh) pathway (AID 1259369; calls by dose curve; further: nearly all actives have a fitted effect of over 45% in size; further: potency means the concentration at half of the fitted maximal effect)
Method in brief: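 Antagonist mode: compound added to 3T3 Gli1-Luc cells followed by conditioned-medium stimulation, 24 h at 37 C, 5% CO2. Inhibition taken as loss of Gli1-driven luciferase luminescence.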

[16] = target: Estrogen receptor beta (Homo sapiens) (UniProt Q92731); assay: qHTS assay to identify small molecule agonists of the estrogen receptor beta (ER-beta) signaling pathway (AID 1259377; active means well fitted activation curve with a large enough effect in the signal ratio in the repeat runs, not every such curve was filed as active; the % refers to the signal ratio)
Method in brief: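 ER-beta-UAS-bla HEK293T (GripTite) cells carrying a UAS-driven beta-lactamase reporter, in medium with 2% charcoal-stripped FBS, were exposed to compounds for 16 hr at 37C; LiveBLAzer B/G FRET substrate was then added and fluorescence read after 2 hours at room temperature.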

[17] = target: Estrogen receptor beta (Homo sapiens) (UniProt Q92731); assay: qHTS assay to identify small molecule antagonists of the estrogen receptor beta (ER-beta) signaling pathway (AID 1259378; active means well fitted inhibition curve with a large enough effect in the signal ratio in the repeat runs, not every such curve was filed as active; the % refers to the signal ratio)
Method in brief: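 ER-beta-UAS-bla HEK293T cells in 2% charcoal-stripped FBS medium treated with compound plus 1nM final 17-beta-estradiol for 16 hr at 37C. Beta-lactamase reporter read by FRET substrate fluorescence after 2 hours at room temperature.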

[18] = qHTS assay to identify small molecule phospholipidosis (PLD) inducers (AID 1259344; active means well fitted curve in the direction sought with a large enough effect; an effect the other way counts as inactive or inconclusive)
Method in brief: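 Image-based: LipidTOX Red pit count/intensity per well and per cell; HepG2, 24 h compound at 37 C, PFA fixation, Hoechst counterstain.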

[19] = qHTS assay to identify small molecule agonists of the androgen receptor (AR) signaling pathway in the presence of an antagonist - cell viability counter screen (AID 1259379);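 further: MDA-kb2 human breast cancer cells carrying an MMTV luciferase reporter; series mostly up to about 92 µM; nearly all actives have a fitted effect of over 25% in size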
Method in brief: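 Cytotoxicity counter-screen run in the same wells as the nilutamide-challenged (3.0 µM final) AR agonist assay in MDA-kb2 cells. Compounds tested at 15 concentrations for 16 h, 37 °C without CO2; CellTiter-Fluor fluorescence read.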

[20] = target: Androgen receptor (Homo sapiens) (UniProt P10275); assay: qHTS assay to identify small molecule antagonists of the androgen receptor (AR) signaling pathway using the MDA cell line in the presence of 0.5 nM R1881 (AID 1259243); further: nearly all actives have a fitted effect of over 50% in size
Method in brief: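 Luminescent reporter readout (ONE-Glo, 30 min, room temperature) after 16 hr co-treatment of MDA-kb2 cells with test compounds and 0.5 nM R1881 final, at 37C without CO2. The MMTV-driven luciferase responds to both AR and GR.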

Measured: Potency

Estrogen receptor (Homo sapiens), sequence (P03372 whole entry, looked up): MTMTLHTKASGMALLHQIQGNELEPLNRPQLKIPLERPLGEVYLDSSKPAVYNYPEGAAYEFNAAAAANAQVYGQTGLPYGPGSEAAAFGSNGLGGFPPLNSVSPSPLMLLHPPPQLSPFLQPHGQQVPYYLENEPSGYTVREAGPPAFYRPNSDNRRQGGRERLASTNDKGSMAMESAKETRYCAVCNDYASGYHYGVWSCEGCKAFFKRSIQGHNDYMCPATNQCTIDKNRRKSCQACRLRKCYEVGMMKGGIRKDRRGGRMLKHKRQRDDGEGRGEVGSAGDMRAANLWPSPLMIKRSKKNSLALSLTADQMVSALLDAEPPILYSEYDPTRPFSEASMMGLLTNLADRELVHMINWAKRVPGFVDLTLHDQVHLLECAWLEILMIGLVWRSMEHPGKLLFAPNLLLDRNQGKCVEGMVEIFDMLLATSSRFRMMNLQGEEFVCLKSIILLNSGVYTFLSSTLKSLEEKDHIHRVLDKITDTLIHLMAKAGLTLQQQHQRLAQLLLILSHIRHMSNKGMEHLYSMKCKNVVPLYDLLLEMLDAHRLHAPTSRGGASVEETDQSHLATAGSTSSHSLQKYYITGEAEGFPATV
Estrogen receptor beta (Homo sapiens), sequence (Q92731 whole entry, looked up): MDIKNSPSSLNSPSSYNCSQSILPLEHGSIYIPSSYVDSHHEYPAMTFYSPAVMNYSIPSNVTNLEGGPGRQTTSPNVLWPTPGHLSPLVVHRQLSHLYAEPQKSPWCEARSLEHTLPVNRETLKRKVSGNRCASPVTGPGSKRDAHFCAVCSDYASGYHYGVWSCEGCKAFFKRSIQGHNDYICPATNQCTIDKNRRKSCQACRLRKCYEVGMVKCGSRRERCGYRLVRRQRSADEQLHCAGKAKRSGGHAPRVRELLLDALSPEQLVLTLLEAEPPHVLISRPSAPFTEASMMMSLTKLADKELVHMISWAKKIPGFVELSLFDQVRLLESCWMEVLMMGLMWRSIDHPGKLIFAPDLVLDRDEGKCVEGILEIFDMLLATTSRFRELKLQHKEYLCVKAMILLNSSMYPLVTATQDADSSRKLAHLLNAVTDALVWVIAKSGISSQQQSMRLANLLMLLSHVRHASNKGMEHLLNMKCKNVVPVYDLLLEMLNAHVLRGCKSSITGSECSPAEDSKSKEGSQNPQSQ
Androgen receptor (Homo sapiens), sequence (P10275 whole entry, looked up): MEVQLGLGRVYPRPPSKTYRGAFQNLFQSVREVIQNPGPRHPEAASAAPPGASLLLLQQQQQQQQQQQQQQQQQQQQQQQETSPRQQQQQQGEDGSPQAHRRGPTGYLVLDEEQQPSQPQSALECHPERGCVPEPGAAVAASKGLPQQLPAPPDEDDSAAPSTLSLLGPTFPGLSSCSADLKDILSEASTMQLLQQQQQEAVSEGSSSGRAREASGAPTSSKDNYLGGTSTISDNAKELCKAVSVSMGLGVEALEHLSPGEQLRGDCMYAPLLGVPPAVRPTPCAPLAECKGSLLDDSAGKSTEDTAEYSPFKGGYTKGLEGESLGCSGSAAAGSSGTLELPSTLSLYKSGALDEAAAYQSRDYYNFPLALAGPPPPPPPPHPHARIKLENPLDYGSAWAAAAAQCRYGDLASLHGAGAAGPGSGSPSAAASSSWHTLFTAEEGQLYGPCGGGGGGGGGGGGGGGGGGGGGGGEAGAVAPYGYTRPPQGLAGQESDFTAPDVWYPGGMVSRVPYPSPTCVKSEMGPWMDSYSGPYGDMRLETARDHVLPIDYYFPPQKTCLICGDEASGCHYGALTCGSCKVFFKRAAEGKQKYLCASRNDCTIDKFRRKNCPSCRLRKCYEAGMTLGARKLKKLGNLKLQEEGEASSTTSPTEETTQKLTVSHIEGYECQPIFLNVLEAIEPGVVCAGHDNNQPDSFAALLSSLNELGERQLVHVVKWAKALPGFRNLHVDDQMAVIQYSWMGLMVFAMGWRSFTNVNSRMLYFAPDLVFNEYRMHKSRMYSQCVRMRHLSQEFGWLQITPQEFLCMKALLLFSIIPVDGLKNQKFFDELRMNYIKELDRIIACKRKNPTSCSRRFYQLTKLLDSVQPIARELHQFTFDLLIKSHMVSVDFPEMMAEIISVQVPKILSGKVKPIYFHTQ

O=C(O)CCCCCCCCCCC(=O)O
active: [10] 21.9 µM and 21.7 µM
not listed: [16] | [17] | [18] | [19] | [20]
inactive: all other assays above

Nc1ccccc1[N+](=O)[O-]
not listed: [9] | [18] | [19] | [20]
inactive: all other assays above

COc1ccc2cc([C@H](C)C(=O)O)ccc2c1
not listed: [9] | [12] | [16] | [17] | [20]
inactive: all other assays above

CCc1cccc(C)c1N
not listed: [16] | [17] | [18] | [19]
inactive: all other assays above

CN(C)CCOCCN(C)C
inactive and 49 µM (active): [6]
not listed: [9] | [18] | [20]
inactive: all other assays above

O=c1[nH]c(=O)n([C@H]2C[C@H](O)[C@@H](CO)O2)cc1Br
not listed: [12] | [20]
inactive: all other assays above

COS(C)(=O)=O
not listed: [16] | [17] | [18] | [19] | [20]
inactive: all other assays above

Cc1cc(C)c(C)cc1C
not listed: [16] | [17] | [18] | [19] | [20]
inactive: all other assays above

CCCCCCCCCCCCOCCO
27.3 µM (active) and inactive: [15]
48.6 µM (active) and inactive: [13]
not listed: [9] | [12] | [16] | [17] | [18]
inactive: all other assays above
